Test results taken from PubChem BioAssay AID463173 (ICCB-Longwood Screening Facility, Harvard Medical School, 2010).
The whole screen tested about 52,000 compounds, of which about 4,300 (8.3%) were called active. What follows is part of a selection rich in actives, with near analogues and random picks from the rest. A number with no mark means an inactive call. Rule as the data show it: active = survival mostly below about 52% (no sharp cut-off); inactive = mostly above about 56%.

Tested on: DeltatarO mutant
Test: growth inhibition of S. aureus wild type versus tarO mutant, primary screen, teichoic acid synthesis inhibitors, RN4220, OD600 (AID 463173)
Conditions: OD600, 18 h, active compounds read low, concentration not given here

Q: For `O=C(Nc1ccc(Br)cc1C(=O)c1ccccc1)c1ccccc1`, which survival is on record?
A: -1% (active)

Q: Which survival does the source give for `CC(C)n1cc(C(=O)N(C2CC2)C(C(=O)NC2CCCC2)c2ccccc2)cn1` (centres undefined) here?
A: 101%

Q: How did the survival turn out when `COC(=O)CC1=C(C(=O)OC)C2(C(=O)Nc3ccc(F)cc32)C(C#N)=C(N)O1` (centres undefined) was run?
A: 65%

Q: `Cc1n[nH]c(C)c1CCN` was tested. Which survival did it give?
A: 80%

Q: With `Cc1ccc(NC(=O)CN2C(=O)CN=C(c3ccccc3)c3ccccc32)cc1Cl` as the compound, how does the survival read?
A: 122%

Q: For `C=C1N2CCC(CC2)C1(O)c1ccc(C)cc1` (centres undefined), which survival is on record?
A: 44% (active)

Q: With `Cc1ccc(-c2nn3c(=O)cc(CN4CCN(C(=O)COc5ccc(C)c(C)c5)CC4)nc3s2)cc1` as the compound, how does the survival read?
A: 81%

Q: With `O=c1c2ccccc2nc(/C=C\c2cccc(Br)c2)n1-c1ccc(O)cc1` as the compound, how does the survival read?
A: 100%

Q: Which survival does the source give for `COc1cccc(-n2c(/C=C/c3cccc(C)c3)nc3ccccc3c2=O)c1` here?
A: 0% (active)

Q: How did the survival turn out when `O=C1CC(=O)N(c2ccccc2)C(=O)N1c1ccccc1` was run?
A: 90%

Q: How did the survival turn out when `CSc1ccc(C(c2c(O)c3ccccc3oc2=O)c2c(C)n(C)n(-c3ccccc3)c2=O)cc1` (centres undefined) was run?
A: 128%

Q: How did the survival turn out when `COc1cccc(C2SCC(=O)Nc3c2c(C)nn3-c2ccc(C)c(Cl)c2)c1OC` (centres undefined) was run?
A: 55%

Q: `O=c1c2ccccc2nc(/C=C/c2cccc3ccccc23)n1-c1ccc(Cl)cc1` was tested. Which survival did it give?
A: 78%

Q: For `Cc1ccccc1-n1c(/C=C/c2c(C)[nH]c3ccccc23)nc2ccccc2c1=O`, which survival is on record?
A: 18% (active)

Q: Which survival does the source give for `Cc1cc(N)n(C2CCN(C)CC2)n1` here?
A: 94%

Q: Which survival does the source give for `CCNCC1(c2ccc(OC)c(OC)c2)CCCC1` here?
A: 94%

Q: Which survival does the source give for `Cc1ccc(OCC(=O)Nc2ccc(Cl)cc2C(=O)c2ccccc2)cc1C` here?
A: 69%

Q: With `Cc1cccc(Cn2cccc(C(=O)Nc3cc(C)on3)c2=O)c1` as the compound, how does the survival read?
A: 73%

Q: How did the survival turn out when `OC1(c2ccc(F)cc2)CC2CCC(C1)N2Cc1nnnn1C1CCCCC1` (centres undefined) was run?
A: 97%

Q: `Cc1ccc(Cl)cc1NC(=O)N(Cc1ccc2c(c1)OCO2)C1CCN(Cc2ccccc2)CC1` was tested. Which survival did it give?
A: 55%

Q: With `Cc1ccc(C(C)C)c(OCC(=O)N2CCN(CCc3ccncc3)CC2)c1` as the compound, how does the survival read?
A: 42% (active)

Q: `CC(C)(C)c1ccc(OCC(=O)Nc2ccc(Cl)cc2C(=O)c2ccccc2)cc1` was tested. Which survival did it give?
A: 70%

Q: `CCCSc1nc2ccccc2c(=O)n1-c1ccccc1OC` was tested. Which survival did it give?
A: -2% (active)

Q: How did the survival turn out when `Cn1c(=O)n(C)c2cc(CNCCc3ccccc3F)ccc21` was run?
A: 68%

Q: `N#Cc1cc2c(nc1SCC(=O)Nc1cccc(C(F)(F)F)c1)C1CCN2CC1` was tested. Which survival did it give?
A: 4% (active)

Q: With `COc1ccc(NC(=O)CN2C(=O)C(C)N=C(c3ccccc3)c3ccccc32)cc1OC` (centres undefined) as the compound, how does the survival read?
A: 116%

Q: With `COc1ccc(/C=C/c2nc3ccccc3c(=O)n2-c2ccc(C)cc2)cc1O` as the compound, how does the survival read?
A: 85%

Q: For `COc1ccc(Br)cc1CN1CCN(C(=O)Cc2ccccc2)CC1`, which survival is on record?
A: 73%

Q: Which survival does the source give for `O=C1CN=C(c2ccccc2)c2cc(Cl)ccc2N1Cc1ccc(Cl)cc1` here?
A: 66%
